Test results reported in PubChem BioAssay AID894 (National Center for Advancing Translational Sciences (NCATS), 2007).
“And” between values parts separate entries of the source, which are not always exact repeats. Equal entries are not always repeated. In all, about 150,000 compounds went through this assay and about 6,500 (4.3%) were called active. Not shown: some 12% with an inconclusive outcome. The entries come from a sample that favours actives as a whole. Unmarked numbers belong to inactive results. Calls follow the shape of the dose curve; as a rule, active = well fitted inhibition curve with a large enough effect (not every such curve was filed as active); inconclusive = small, poorly fitted or top-dose-only effect, or another doubt; inactive = no such curve, though single readings can be large or run the other way.

Molecular target: 15-hydroxyprostaglandin dehydrogenase [NAD(+)] (Homo sapiens) (UniProt P15428)
Assay: qHTS Assay for Inhibitors of HPGD (15-Hydroxyprostaglandin Dehydrogenase)
Conditions: purified HPGD, NADH fluorescence kinetic, PGE2 substrate; activity change, negative = inhibition: stronger effect = lower value
In short: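 20 nM HPGD preincubated 15 min at room temperature with compound in 50 mM Tris-HCl pH 8, 0.01% Tween 20. Started with 1 mM NAD+ and 30 uM prostaglandin E2; NADH fluorescence (360/450 nm) read 5 times over 30-s intervals, last minus first.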
% is scaled to controls: 0 for no effect and ±100 for the full control effect; potency is read from the fitted curve at half-maximal effect.

Chain of 15-hydroxyprostaglandin dehydrogenase [NAD(+)] (Homo sapiens) (P15428 whole entry, looked up): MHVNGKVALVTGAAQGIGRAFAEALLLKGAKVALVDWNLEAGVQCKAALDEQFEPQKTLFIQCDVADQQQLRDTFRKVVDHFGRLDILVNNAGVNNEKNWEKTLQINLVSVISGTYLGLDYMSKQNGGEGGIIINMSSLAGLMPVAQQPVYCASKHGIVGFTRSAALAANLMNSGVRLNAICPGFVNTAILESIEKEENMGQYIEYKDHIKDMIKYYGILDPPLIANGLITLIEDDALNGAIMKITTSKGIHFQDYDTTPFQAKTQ

Compound | activity change, negative = inhibition | Potency
CC(C)(C)c1ccc(Oc2ccc(N)cc2)cc1 | – | 28.2 µM (active)
O=C(NCc1ccco1)c1ccc(CS(=O)(=O)Cc2ccc(F)cc2)o1 | 2.28% | –
Cc1ccc(SCCC(=O)NC(C(C)C)C(C)C)cc1 | – | 7.94 µM (active)
COc1cc(Cl)c(S(=O)(=O)n2cnc(C)c2)cc1Cl | 0.989% | –
CSCCC(NC(=O)COc1ccccc1)C(=O)Nc1ccc(C)cc1 (stereo not given) | -0.719% | –
CCOC(=O)c1cnc(SCC(=O)Nc2cccc(OC)c2)nc1N | -14.8% | –
CONc1nc2nonc2nc1NOC | -6.28% | –
O=C(O)Cc1ccc(-c2ccccc2)cc1 | -9.59% and -19% | –
Cc1cc(=O)[nH]c(SCc2cccc(F)c2)n1 | -22.9% | –
Cc1nc2ccc(C(=O)N3CCN(c4ccccc4)CC3)cc2s1 | -2.92% | –
CNC(=S)NNC(=O)c1sccc1OCc1ccccc1 | 1.03% | –
Cc1sc2nc(CSCC(=O)Nc3c(Cl)cccc3Cl)[nH]c(=O)c2c1C | -14% | –
CCn1c(=O)cc(SCC(=O)NCc2ccc3c(c2)OCO3)c2ccccc21 | -4.58% | –
Cn1cc(/C=C/c2nc3ccccc3c(=O)n2-c2cccc([N+](=O)[O-])c2)c2ccccc21 | -11.6% | –
N=C1C(=O)OCC1c1ccccc1NC(=O)CN1CCCCC1 (stereo not given) | -11.6% | –
Cc1ccc(S(=O)(=O)N(CC(=O)Nc2cccc([N+](=O)[O-])c2)Cc2ccc(Cl)cc2)cc1 | -3.74% | –
Cc1ccc(/C=N/NC(=O)c2sccc2OCc2ccc(F)cc2)cc1 | – | 31.6 µM (active)
CCCCCCCC[C@@H](O)/C=C/C=C/C=C\[C@@H](O)CCCC(=O)O | -0.184% | –
O=C(COc1ccc(/C=N/NC(=O)c2ccc(O)cc2)cc1)Nc1ccc([N+](=O)[O-])cc1 | -5.7% | –
CCc1nnc(NS(=O)(=O)c2ccc(NS(=O)(=O)c3ccccc3)cc2)s1 | 2.28% | –
CCOC(=O)c1c(NC(=O)CSc2nnc(CN3CCOCC3)n2C)sc2c1CCCC2 | -2.63% | –
COc1ccccc1N1CCN(C(=O)c2cc(-c3ccc(Cl)c(Cl)c3)on2)CC1 | -13.7% | –
N#Cc1ccc(N2Cc3ccccc3/C2=N/C(=O)Nc2ccc(Cl)cc2)cc1 | -24.3% | –
COc1cccc(C(=O)NNC(=O)c2ccccc2Br)c1 | -0.052% | –

Compound | activity change, negative = inhibition | Potency
Cc1cc2oc(C(=O)Nc3c(C)n(C)n(-c4ccccc4)c3=O)c(C)c2cc1Cl | -3.54% | –
CC1=C[C@H]2Cc3cc(C)cc(C)c3S(=O)(=O)[C@@H]2C=C1 | -8.5% | –
Cc1cccn2c(=O)c(/C=C(\C#N)S(=O)(=O)c3ccc(Cl)cc3)c(N3CCC(C(N)=O)CC3)nc12 | – | 15.8 µM (active)
Cc1cc(Br)ccc1SCC(=O)OCC(=O)NCc1ccc2c(c1)OCO2 | – | 25.1 µM (active)
CCCc1nc(SCC(=O)Nc2ccc(S(=O)(=O)N(C)C)cc2)c2ccccc2n1 | -22.1% | –
c1ccc2c(c1)CSc1sccc1C2=C1CCNCC1 | -1.18% | –
C=CCN1C(=O)C(Cc2ccc(OCC)cc2)SC1=Nc1ccc(C(=O)O)cc1 (stereo not given) | -8.9% | –
Cc1cc(C)cc(NC(=S)NCc2ccc(F)cc2)c1 | -19.9% | –
CCOc1ccc(S(=O)(=O)NCC2CCCO2)cc1 (stereo not given) | -2.22% | –
O=C(/C=C/c1cccs1)NCc1cccnc1 | -9.43% | –
COc1ccc(NC(=O)COC(=O)c2ccc(NS(=O)(=O)/C=C/c3ccccc3)cc2)cc1 | -13.7% | –
Cc1ccc(C(=O)CSc2nc3ccccc3c(=O)n2N)o1 | – | 25.1 µM (active)
CCSC(C)CC1C/C(=N/O)c2c(C)noc2C1 (stereo not given) | – | 25.1 µM (active)
O=C(Nc1cccc2ncccc12)C(Cl)(Cl)Cl | -18.4% | –
Cc1nc2ccccc2nc(C)c1=NOCc1ccc(Cl)cc1Cl | -8.26% | –
CCCC(C)C(=O)OCC(=O)Nc1c(Br)cc(C)cc1Br (stereo not given) | -2.73% | –
COCC(C)n1c(C)cc(C(=O)CSc2cc(C)c3ccccc3n2)c1C (stereo not given) | -10.7% | –
O=C1/C(=C/c2ccc3c(c2)OCO3)CCC/C1=C\c1ccc2c(c1)OCO2 | -8.26% | –
Cc1cc(Cl)ccc1NC(=S)N1CCC(C(N)=O)(N2CCCCC2)CC1 | -9.28% | –
Cc1cc(C)nc(NC(=O)c2cccc([N+](=O)[O-])c2)c1 | -3.35% | –
COc1ccc(/C=C2\NC(=O)[C@@H]3Cc4ccccc4CN3C2=O)cc1 | -5.55% | –
Cc1onc(-c2ccccc2)c1C(=O)N1CCOCC1 | 0.967% | –
CCOC(=O)c1csc(NC(=O)Nc2cccc(OC)c2)n1 | -6.02% | –
Cc1ccc(/C(N)=N/OC(=O)COc2ccc(Cl)c(C)c2)cc1 | -14.6% | –

Compound | activity change, negative = inhibition | Potency
O=C(c1cc(-c2ccc(O)cc2)on1)N1CCCc2ccccc21 | -28% | –
COc1cc(OC)cc(-c2nc3ccccc3c(=O)n2NC(=O)c2cccnc2Cl)c1 | -8.81% | –
CCO/N=C(/C)c1c(O)cc(-c2ccccc2)n(-c2ccccc2)c1=O | -9.45% | –
Cc1ccc(C(=O)NC(=S)NCCN2CCOCC2)cc1 | -5.64% | –
COc1ccc(-n2c(C)csc2=S)cc1 | -9.23% | –
CC1CCCC(NC(=O)CSc2nccn2C)C1C (stereo not given) | -27.8% | –
COc1ccc(Cc2nnc(N/N=C/c3ccccc3O)[nH]c2=O)cc1OC | -16.1% | –
COCCNc1nc(N)c([N+](=O)[O-])c(NCCO)n1 | -10.5% | –
O=C(O)c1cccc(N2C(=O)Nc3ccccc3N2O)c1 | -2.37% | –
COC(=O)/C=C\C(=O)Nc1cccc([N+](=O)[O-])c1 | – | 3.16 µM (active)
COc1ccc(/C=N/NC(=O)c2ccccc2)cc1OS(=O)(=O)c1ccccc1 | -15.2% | –
CCOc1ccccc1NC(=O)C1CCC(CNc2c(N3CCOCC3)c(=O)c2=O)CC1 (stereo not given) | -25.1% | –
COc1cccc(-n2c(SCC(=O)NC3CCCCC3)nc3n[nH]c(C)c3c2=N)c1 | – | 15.8 µM (active)
O=C(COC(=O)CCCNC(=O)c1ccc(Cl)cc1)Nc1cc(Cl)ccc1Cl | -18.1% | –
O=C1CCC[C@@H]2CC(N3CCCCC3)C[C@@H]3CCN1[C@H]23 (stereo not given in full) | -1.93% | –
Cc1cccc(N2CCN(C(=O)c3ccccc3NC(=O)C3CCCCC3C(=O)O)CC2)c1 (stereo not given) | -8.91% | –
CCOC(=O)CC(NC(=O)C1c2ccccc2Oc2ccccc21)c1ccc(C)cc1 (stereo not given) | 6.16% | –
NS(=O)(=O)c1ccc(NC(=O)COC(=O)C2(c3ccc(F)cc3)CCCC2)cc1 | -17% | –
Cc1cccc(NC(=O)CN2C(=O)CNC2=O)c1 | -7.22% | –
Cc1ccc(CN2C(=O)N/C(=C/c3cc(C)n(-c4ccccn4)c3C)C2=O)cc1 | -12.6% | –
O=c1[nH]c(-c2cccs2)nc2ccccc12 | – | 15.8 µM (active)
CC(=O)NC1C(Oc2ccc(C)cc2)OC2COC(c3ccco3)OC2C1O (stereo not given) | 0.675% | –
C[N+]1(CC(O)COc2ccccc2)CCN(C(=O)c2ccc([N+](=O)[O-])cc2)CC1 (stereo not given) | -8.27% | –
CC1CCN(c2ccc(C(=O)Nc3nnc(C4CC4)s3)cc2[N+](=O)[O-])CC1 | -7.37% | –

Compound | activity change, negative = inhibition | Potency
CCOc1ccc(NC(=O)CSc2ncnc3c2sc2ccccc23)cc1 | -9.21% | –
CC/C=C\C/C=C\C/C=C\C/C=C\C/C=C\C/C=C\CCC(=O)NC(C)C(=O)O (stereo not given) | -6.96% | –
CCN(CC)c1ccc(C(=O)N/N=C(\C)c2cccc(OC)c2)cc1 | -8.48% | –
CCN(C(=O)COc1cccnc1[N+](=O)[O-])C1CCS(=O)(=O)C1 (stereo not given) | -10.7% | –
O=S(=O)(Nc1ccc(Oc2ncccn2)c(Cl)c1)c1ccc(F)cc1 | – | 35.5 µM (active)
O=[N+]([O-])c1ccc(N2CCNCC2)cc1NCc1cccnc1 | -18.8% | –
CC1CCN(C(=O)c2cc3nc(C4CC4)cc(C(F)(F)F)n3n2)CC1 | – | 1.26 µM (active)
COc1cc(/C=C/C(=O)O)cc(S(=O)(=O)Nc2ccccc2SC)c1OC | -7.12% | –
Cc1ccc(CN2CCN(/N=C/c3cccnc3)CC2)c(C)c1 | -0.74% | –
COc1cc(OC)c(-n2cc(-c3ccc(Cl)cc3)[nH]c2=O)cc1Cl | – | 7.08 µM (active)
COc1cc(OC)cc(C(=O)NCCSCc2ccco2)c1 | – | 20 µM (active)
CCC(C)(C)C1CCC(=NNC(=O)c2ccc(Br)o2)CC1 (stereo not given) | -9.21% | –
CCOc1ccc(OCC)c(NC(=O)C2CCN(S(=O)(=O)c3c(C)noc3C)CC2)c1 | -8.5% | –
O=C(COC(=O)Cc1ccc(Br)cc1)Nc1c(F)c(F)c(F)c(F)c1F | -9.95% | –
Cc1c(Cl)c([N+](=O)[O-])nn1CCCC(=O)NC(C)c1ccccc1 (stereo not given) | -2.71% | –
O=C(CSc1nc(-c2ccco2)cc(C(F)(F)F)n1)NCc1cccs1 | -3.58% | –
CCOC(=O)CSC1=C(C#N)C(c2sccc2C)CC(=O)N1 (stereo not given) | -3.48% | –
Cc1ccc2c(c1)C1CN(C)CCC1N2C(=O)c1ccccc1NS(=O)(=O)c1ccc(F)cc1C (stereo not given) | -6.43% | –
Cc1nn(-c2ccccc2)c(Cl)c1C(=O)Nc1ccccc1 | – | 14.1 µM (active)
CCC1=C/C(=C\c2ccc3c(c2)OCO3)C(=O)S1 | – | 28.2 µM (active)
S=c1[nH]nc(SCc2ccccc2Cl)c2[nH]cnc12 | – | 1.26 µM (active)
COc1ccnc(Oc2ccccc2)n1 | -1.44% | –
Cc1ccc(-c2n[nH]c(=S)n2/N=C/c2cc3c(cc2[N+](=O)[O-])OCO3)cc1 | – | 1.58 µM (active)
